# Screening data from PubChem BioAssay.
# Beta apoptosis: beta cell apoptosis inhibition | protection from apoptosis, % (concentration not given with the values) | INS-1E cytokine-induced death, ATP luminescence, 48 h; percent of positive-control rescue, neutral wells zero | actives 0.8% (n = 300,000);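 active = Every replicate reaches about 75%, or at least half do and their mean reaches it too, limit read from the data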;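 also: higher means more ATP so stronger rescue from cytokine killing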
# Mdm2 MdmX PPI: disrupts the human Mdm2-MdmX interaction. inhibition, % at 8 µM. actives 3% (n = 330,000). AID 485346. SaOS-2 split-luciferase Mdm2/MdmX complementation, luminescence. O15151+Q00987;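 active = inhibition of at least 50% at 8 µM in the primary screen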
# Target sequence (O15151 whole entry, looked up): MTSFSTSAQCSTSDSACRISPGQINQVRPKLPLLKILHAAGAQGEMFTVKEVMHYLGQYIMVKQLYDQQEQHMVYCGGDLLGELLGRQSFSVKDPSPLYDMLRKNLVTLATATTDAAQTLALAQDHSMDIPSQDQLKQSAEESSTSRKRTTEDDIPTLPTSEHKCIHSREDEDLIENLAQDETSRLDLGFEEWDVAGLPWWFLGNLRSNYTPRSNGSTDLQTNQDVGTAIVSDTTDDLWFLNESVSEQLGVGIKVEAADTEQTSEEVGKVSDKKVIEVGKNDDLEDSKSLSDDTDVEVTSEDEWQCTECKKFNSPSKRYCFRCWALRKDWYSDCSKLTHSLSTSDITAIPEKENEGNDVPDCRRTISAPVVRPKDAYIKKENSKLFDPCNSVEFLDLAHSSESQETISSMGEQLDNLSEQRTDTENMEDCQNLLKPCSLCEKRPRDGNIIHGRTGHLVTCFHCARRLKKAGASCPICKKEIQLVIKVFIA
# Target sequence (Q00987 whole entry, looked up): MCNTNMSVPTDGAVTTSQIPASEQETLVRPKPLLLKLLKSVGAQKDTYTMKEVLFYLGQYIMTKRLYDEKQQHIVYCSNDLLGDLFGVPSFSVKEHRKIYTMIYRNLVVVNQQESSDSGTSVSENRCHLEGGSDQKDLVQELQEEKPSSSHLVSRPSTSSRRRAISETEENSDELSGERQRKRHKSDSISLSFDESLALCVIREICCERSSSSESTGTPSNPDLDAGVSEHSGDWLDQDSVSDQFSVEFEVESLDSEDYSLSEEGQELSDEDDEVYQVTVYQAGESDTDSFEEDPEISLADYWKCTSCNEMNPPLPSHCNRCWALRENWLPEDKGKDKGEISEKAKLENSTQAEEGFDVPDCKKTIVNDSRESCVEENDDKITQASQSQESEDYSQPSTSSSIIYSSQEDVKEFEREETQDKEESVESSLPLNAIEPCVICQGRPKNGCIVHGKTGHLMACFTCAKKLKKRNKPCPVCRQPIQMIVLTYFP
# Gli-Sufu antag: blocks Gli-Sufu signaling in a luciferase reporter | Sufu-KO-LIGHT fibroblasts, Gli luciferase reporter luminescence | inhibition, % at 5 µM | actives 0.74% (n = 340,000);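 active = inhibition above about 55%, limit read from the data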
# Jurkat NFkB inh: lowers PMA/ionomycin-induced NF-kB signal in Jurkat cells; actives 0.53% (n = 330,000); PMA/ionomycin-induced NF-kB luciferase reporter, luminescence; inhibition, % at 4 µM; in the data active = inhibition above about 50%
# 697 NFkB inh: lowers PMA/ionomycin-induced NF-kB signal in 697 B cells; 697 B-cell NF-kB luciferase reporter, 16 h; inhibition, % at 4 µM; actives 0.33% (n = 330,000); AID 435022; in the data active = inhibition above about 35%
# Jurkat NFkB conf: inhibitors of the PMA/ionomycin-induced NF-kB reporter in Jurkat cells, retest; actives 27% (n = 2,700); AID 435020; shares compounds with Jurkat NFkB inh; inhibition, % at 4 µM; Jurkat NF-kB luciferase, 16 h;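 active = inhibition reaching about 45% at 4 µM in either replicate, limit read from the data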
# 697 NFkB conf: inhibitors of the PMA/ionomycin-induced NF-kB reporter in 697 B cells, retest; shares compounds with 697 NFkB inh; 697 B-cell NF-kB luciferase, 16 h; inhibition, % at 4 µM; actives 35% (n = 2,000); in the data active = inhibition mostly above about 28%, no sharp cut-off; inactive = mostly below about 22%
# Mdm2-MdmX conf: confirmation of human Mdm2/MdmX interaction inhibitors; shares compounds with Mdm2 MdmX PPI; Mdm2-MdmX binding, luminescent assay; inhibition, % at 8 µM; actives 55% (n = 10,000); in the data active = inhibition above about 40%
# Full FLuc ctr: full-length luciferase inhibition in Mdm2/MdmX counter-screen. shares compounds with Mdm2 MdmX PPI. SaOS-2 full-length luciferase counterscreen, luminescence. inhibition, % at 8 µM. actives 77% (n = 6,200);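 active = mean inhibition at 8 µM reaching about 37%, which flags the compound as non-specific, limit read from the data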;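 also: p53-null SaOS-2 cells with luciferase driven by a doxycycline-inducible promoter; compound on cells about two nights before reading with doxycycline added after day one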
# Numbers stand for hits; – = inactive; · = not tested or not shown. This is a sample that favours compounds with a hit; in the whole collection about 4% have one here.
SMILES,Beta apoptosis,Mdm2 MdmX PPI,Gli-Sufu antag,Jurkat NFkB inh,697 NFkB inh,Jurkat NFkB conf,Mdm2-MdmX conf,Full FLuc ctr,others
COc1ccc(N=Cc2sc(O)c3ccccc23)cc1,–,–,–,–,–,–,·,·,697 NFkB conf=–
O=C(Cc1ccc(Cl)cc1)Nc1ccc(-c2cc3ccccc3oc2=O)c(Cl)c1,–,59.1,–,58.9,–,–,62.3,51.7,
Cc1ccnc(NS(=O)(=O)c2ccc(NC(=O)C3COc4ccccc4O3)cc2)n1 (configuration not stated),–,–,–,–,–,·,·,·,
O=C(Nc1ccc(N2CCCCC2)cc1)c1ccccn1,–,80.8,64.4,66.7,–,68.9,83.8,–,
Cc1ccc(N/C(N)=N/c2nc(C)cc(N3CCCCC3)n2)c(C)c1,110.7,78.1,84.5,88.6,–,–,40.0,66.8,
CCCCCCOC(=O)C(C#N)c1nc2ccccc2nc1N1CCOCC1 (configuration not stated),–,–,–,–,–,·,·,·,
COCCCNC(=O)c1ccc2c(=O)n(CC3CCCO3)c(=S)[nH]c2c1 (configuration not stated),·,–,–,–,–,·,·,·,
CS(=O)(=O)c1ccc(C(=O)OCC(=O)Nc2cccnc2Cl)cc1[N+](=O)[O-],–,–,–,–,–,·,·,·,
O=C(Nc1ccccc1)C(=O)c1c[nH]c2ccccc12,–,–,–,–,–,–,·,·,697 NFkB conf=–
CCOC(=O)CSC1=C(C#N)C(c2ccc(C)o2)CC(=O)N1 (configuration not stated),–,64.7,–,58.1,–,–,52.0,73.0,
Cc1cc(CNCc2c(C(=O)N3CCCCCCC3)nc3ccc(Cl)cn23)nn1C,–,–,–,–,–,·,·,·,
Cc1ccc(-n2[nH]c(=O)c(-c3ccccn3)c2C)cc1,–,79.0,–,58.4,–,–,81.2,54.2,
COc1ccc([N+](=O)[O-])cc1Nc1c2ccccc2nc2ccccc12,–,64.4,–,58.8,–,–,63.4,62.6,
COc1cc(NS(C)(=O)=O)ccc1Nc1c2ccccc2nc2ccccc12,–,89.2,73.8,71.6,–,81.7,73.2,59.4,697 NFkB conf=–
COc1c(C(=O)Nc2ccc(Br)cn2)ccc2ccccc12,–,–,–,–,–,·,·,·,
Cc1ccc(Nc2nc(N)nc(CCl)n2)c(C)c1,–,95.5,67.6,90.4,–,–,100.1,53.4,
O=C(c1ccccc1)c1nn(-c2ccc(Cl)cc2)c(=O)cc1C(F)(F)F,–,94.7,–,98.5,–,80.0,78.0,56.1,
COc1cc(/C=N/Nc2ccccc2)ccc1O,–,–,–,–,–,·,·,·,
Cc1cccc(N2CCN(C(=O)c3ccc(S(=O)(=O)N(C)c4ccccc4)cc3)CC2)c1C,–,67.5,–,57.8,–,–,58.8,61.0,
CN1CCN(C(=O)c2cc([N+](=O)[O-])ccc2Cl)CC1,–,–,–,–,–,·,·,·,
O=C(Nc1nc2ccc(S(=O)(=O)N3CCCC3)cc2s1)C1CCCCC1,–,65.5,–,62.3,–,58.2,56.6,69.9,
Cc1ccc(C(=O)/C=C/Nc2ccc3c(c2)OCO3)cc1,·,–,–,–,–,–,·,·,697 NFkB conf=–
CCOC(=O)c1sc(NC(=O)c2sccc2C)cc1C,–,–,–,–,–,–,·,·,697 NFkB conf=–
O=C(NCc1ccccc1)c1c(Cl)nc(Cl)c(Cl)c1Cl,–,100.3,–,50.8,–,–,93.7,52.9,
OCCCNc1cc(-c2ccnc(Nc3cccc(Cl)c3)n2)ccn1,–,100.3,75.0,98.6,85.3,99.9,99.6,50.5,697 NFkB conf=90.8
SMILES,Beta apoptosis,Mdm2 MdmX PPI,Gli-Sufu antag,Jurkat NFkB inh,697 NFkB inh,Jurkat NFkB conf,Mdm2-MdmX conf,Full FLuc ctr,others
COc1ccc(COC(=O)C2=C(C)NC(=O)NC2c2ccc(F)cc2)cc1 (configuration not stated),–,–,–,–,–,·,·,·,
COc1cc(/C=N/O)ccc1OCc1ccc(C(=O)O)cc1,–,83.5,–,85.4,84.8,67.1,77.5,–,697 NFkB conf=48.4
CN(Cc1nc2ccccc2c(=O)[nH]1)C(=O)c1cccc(S(=O)(=O)N2CCc3ccccc32)c1,–,80.9,–,58.5,–,–,55.0,67.6,
COc1ccc(S(=O)(=O)Nc2cccc(-c3ccc4nncn4n3)c2)cc1F,–,50.1,–,57.7,–,50.2,66.0,60.6,
Cc1ccc(Nc2nc(-c3cccnc3)cs2)cc1C,–,–,–,–,–,–,·,·,697 NFkB conf=–
O=C(NCc1cccnc1)c1cc(S(=O)(=O)N2CCCC2)c(Cl)cc1Cl,·,–,–,–,–,·,·,·,
CCCC(=NCCc1c(C)[nH]c2ccccc12)C1=C(O)CC(c2ccccc2)CC1=O (configuration not stated),–,51.7,–,54.0,–,–,52.9,55.4,
O=C(NCc1ccco1)C1CCN(S(=O)(=O)c2ccccc2C(F)(F)F)CC1,–,–,–,–,–,·,·,·,
O=C(NCc1ccc(N2CCCC2=O)cc1)C1CCC(=O)N(Cc2ccccc2F)C1 (configuration not stated),·,–,–,–,–,·,·,·,
CN(C)c1ccc(-c2noc(-c3ccccc3O)n2)cc1,–,–,–,–,–,–,·,·,697 NFkB conf=–
Cc1ccc(Nc2nc(N)c3ccccc3n2)cc1Cl,·,–,–,–,–,–,·,·,697 NFkB conf=–
NNc1nc(-c2ccccc2)nc2sc3c(c12)CCCC3,–,–,–,–,–,–,·,·,697 NFkB conf=–
Cc1cccc(Nc2nc(N)nc(CCl)n2)c1C,–,100.3,81.2,87.6,–,–,100.1,60.3,
O=C(Nc1nc2ccc(F)cc2s1)c1ccccn1,75.7,92.5,–,96.0,–,–,65.2,58.2,697 NFkB conf=–
CN(C)c1ccc(CNC(=O)C2CCN(S(=O)(=O)c3ccc4c(c3)oc(=O)n4C)CC2)cc1,–,–,–,–,–,·,·,·,
CCOc1ccc(Nc2nc(N)nc(CCl)n2)cc1,–,98.1,–,58.6,–,–,98.0,56.5,
CC(=O)n1cc(N(C(=O)CCl)c2ccc(C)cc2)c2ccccc21,–,98.7,–,75.7,–,–,100.1,52.4,
CCc1ccc(N2C(=O)C(Cl)=C(Nc3ccc(C(=O)N4CCCC4)cc3)C2=O)cc1,–,95.4,–,82.5,–,87.8,95.1,38.8,
CCCSc1nnc(Sc2nnnn2-c2ccccc2)s1,·,65.9,–,86.6,–,60.8,63.5,56.0,
CCOc1ccc(N/C=C/C(=O)c2ccccc2)c([N+](=O)[O-])c1,–,–,–,–,–,·,·,·,697 NFkB conf=–
